Here are results for eight compounds from PMC5540273 (PLoS ONE, 2017).

Conditions in all cases: concentration: 1 μM, replicates: in singlicate; n = 1
For test [1], the system named is PIK3CD.
Test [2] deals with PIK3CG.
Test [3] relates to T1, PIK4CB.
T1 construct: gene PI4KB

The test system of test [4] is PIKFYVE.
In test [5] the test system is PIM1.
For test [6], the system named is PIM2.
For test [7], the system named is PIM3.
Test [8] concerns PIP5K1A.
Test [9] relates to PIP5K1C.
The subject of test [10] is PIP5K2B.
Test [11] relates to T2, PIP5K2C.
T2 construct: gene PIP4K2C

The test system of test [12] is T3, PKAC-alpha.
T3 construct: gene PRKACA

Test [13] has as its system T4, PKAC-beta.
T4 construct: gene PRKACB

Test [14] concerns PKMYT1.
Test [15] relates to PKN1.
For test [16], the system named is PKN2.
Test [17] has as its system PLK1.
Test [18] concerns PLK2.
Test [19] has as its system PLK3.
Test [20] has as its system PLK4.
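Note: KINOMEscan kinase panel screen.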

Regarding `C[C@@H]1CCN(C(=O)CO)C[C@@H]1N(C)c1ncnc2[nH]ccc12`, the “%Inh” value in test [1] is given as 5%; in test [2], 0%; in test [3], 0%; in test [4], 48%; in test [5], 0%; in [6] it was 0%. Further, the “%Inh” value in test [7] stood at 0%; in test [8], 16%; in test [9], 0%; in test [10], 0%; in test [11] it was 0%; in [12], 0%. Also, the “%Inh” value in test [13] is 93.7%; in test [14] it was 100%; in test [15], 20%; in [16], 21%; in [17] it was 0%; in test [18], 0%. In addition, the “%Inh” value is 12% in [19] and 3% in test [20].

As for `CSc1ccc(NC2=C(c3ccccc3Cl)C(=O)NC2=O)cc1` [SB-342411], the “%Inh” value in [1], in test [2], in test [3], in [4], in [5] and in [6] was 0% each time. Besides, the “%Inh” value is reported as 0% in [7]; 0% in test [8]; 33% in [9]; 0% in test [10]; 0% in test [11]; 74% in test [12]. Also, the “%Inh” value in [13] is reported as 0%; in [14], 25%; in [15] it was 36%; in test [16] it was 0%; in test [17] it was 8%; in test [18], 0%. Further, the figures for the “%Inh” value in [19] and in test [20] were 0% and 13%, respectively.

As for `C[C@H]1CC[C@@H](C(=O)Nc2ccccc2)CN1c1cc(-c2ccc3c(N)n[nH]c3c2)nc(N)n1` [GSK2283293], the “%Inh” value is 0% in [1]; 0% in test [2]; 0% in [3]; 0% in test [4]; 13% in test [5]; 0% in test [6]. In addition, the “%Inh” value in test [7] was 0%; in test [8] it was 0%; in test [9], 19%; in [10] it was 24%; in [11], 15%; in test [12], 0%. For the same compound, the “%Inh” value in [13] was determined as 0%; in test [14], 0%; in test [15], 0%; in [16] it was 0%; in test [17] it was 0%; in test [18], 4%. Also, the “%Inh” value in test [19] and in [20] was 0% in each case.

Take `CC(C)(C)OC(=O)NC1CCCN(c2cc(-c3ccc4c(N)n[nH]c4c3)nc(N)n2)C1` (stereo not shown) [GSK2286096]: the “%Inh” value in test [1] turned out to be 0%; in test [2], 19%; in test [3] it was 1%; in test [4], 0%; in [5], 9%; in test [6] it was 0%. Moreover, the “%Inh” value in test [7] is given as 5%; in test [8], 0%; in [9], 7%; in test [10], 19%; in test [11] it was 0%; in test [12] it was 0%. The “%Inh” value in test [13] is reported as 0%; in test [14] it was 0%; in [15], 0%; in test [16], 0%; in test [17], 16%; in [18] it was 0%. Besides, the “%Inh” value came out at 0% in test [19] and 10% in [20].

`O=c1cc(N2CCOCC2)nc2n(Cc3cccc(Cl)c3)ccn12` [GSK2296823]: the “%Inh” value amounted to 68% in test [1]; 0% in test [2]; 2% in test [3]; 0% in test [4]; 0% in [5]; 0% in test [6]. Moreover, the “%Inh” value is recorded as 0% in test [7]; 0% in [8]; 8% in [9]; 11% in test [10]; 0% in test [11]; 0% in [12]. For the same compound, the “%Inh” value is 0% in test [13]; 11% in [14]; 34% in test [15]; 0% in test [16]; 5% in test [17]; 0% in test [18]. The “%Inh” value in test [19] and in test [20] was 0% each time.

As to `Fc1cccc(COc2ccc(Nc3ncnc4sc(-c5ccc[nH]5)cc34)cc2Cl)c1` [GW707818], the “%Inh” value in test [1] is recorded as 0%; in test [2], 0%; in [3] it was 0%; in [4] it was 0%; in test [5], 20%; in [6], 0%. In addition, the “%Inh” value in test [7] worked out at 14%; in test [8] it was 29%; in test [9], 46%; in test [10] it was 0%; in [11] it was 25%; in [12], 0%. Further, the “%Inh” value in [13] is 0%; in test [14], 0%; in test [15], 32%; in [16] it was 1%; in test [17] it was 0%; in test [18] it was 7%. Further, the “%Inh” value is reported as 19% in test [19] and 0% in [20].

Consider `CC(C)(C)c1ccc(-n2cnc3c(N)ncnc32)cc1` [SKF-97263], for which the “%Inh” value is recorded as 28% in [1]; 100% in [2]; 30% in test [3]; 0% in test [4]; 9% in test [5]; 0% in [6]. The “%Inh” value amounted to 0% in test [7]; 0% in test [8]; 0% in [9]; 2% in test [10]; 27% in test [11]; 4% in test [12]. Besides, the “%Inh” value in test [13] turned out to be 2%; in [14], 3%; in [15], 39%; in test [16], 11%; in [17] it was 7%; in [18], 0%. Besides, the “%Inh” value in test [19] and in test [20] was 0% in each case.

With `Cl.Fc1ccccc1COc1ccc(Nc2ncnc3ccc(-c4nnc(C(F)(F)F)o4)cc23)cc1Cl` [GW424170], the “%Inh” value in test [1], in test [2], in test [3], in test [4], in test [5] and in [6] was 0% in each case. Besides, the “%Inh” value worked out at 0% in test [7]; 66% in test [8]; 36% in test [9]; 7% in [10]; 7% in test [11]; 0% in [12]. The “%Inh” value in test [13], in test [14], in test [15], in test [16], in [17] and in test [18] was 0% in each case. For the same compound, the “%Inh” value in test [19] and in test [20] was 0% throughout.
